In the supplement of paper PMC11732987, “Enantioselective OTUD7B fragment discovery through chemoproteomics screening and high-throughput optimisation” (Communications Chemistry, 2025):

Key:
Assay in all cases: log2 ratio of Biotin-Ahx-Ub-VS probe labelling (fragment/DMSO); higher = less target engagement (more negative = stronger competition), active = hit call of the paper (q ≤ 0.05, log2 ratio ≤ -1)
Details in all cases: compound concentration: 200 uM; treatment time: 3 h
USP9X = USP9X (UniProt Q93008)
Procedure, shortened: (§1)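 HEK293T lysate (495 µg per sample, in Tris/CHAPS/IGEPAL buffer with protease inhibitors) was exposed in triplicate for 3 h to fragment at 200 µM or to vehicle, then to Biotin-Ahx-Ub-VS at 0.5 µM final for 1 h. Labelled DUBs were enriched on NeutrAvidin, digested with LysC and trypsin, and analysed by diaPASEF LC-MS/MS. Spectronaut label-free quantities were normalised to the global median, and values are average log2 ratios of fragment over vehicle from an unpaired t-test. Only proteins with ≥2 unique peptides were used.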

UniProt O00487 = molecular target: UniProt O00487
Procedure, shortened: as §1

UniProt O00507 = molecular target: UniProt O00507
Procedure, shortened: as §1

UniProt P51784 = molecular target: UniProt P51784
Procedure, shortened: as §1

UniProt Q5T2D3 = molecular target: T1, UniProt Q5T2D3
T1 sequence (whole entry): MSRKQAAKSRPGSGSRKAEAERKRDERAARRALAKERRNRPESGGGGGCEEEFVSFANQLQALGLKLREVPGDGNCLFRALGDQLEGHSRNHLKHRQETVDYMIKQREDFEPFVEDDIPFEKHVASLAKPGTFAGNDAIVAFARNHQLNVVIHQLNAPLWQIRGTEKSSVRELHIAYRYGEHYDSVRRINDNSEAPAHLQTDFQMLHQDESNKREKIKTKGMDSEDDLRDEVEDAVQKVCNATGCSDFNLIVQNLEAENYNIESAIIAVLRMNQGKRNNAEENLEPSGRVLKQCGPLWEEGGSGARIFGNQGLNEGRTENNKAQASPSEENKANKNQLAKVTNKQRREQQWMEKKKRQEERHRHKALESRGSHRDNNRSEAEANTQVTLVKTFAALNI
Procedure, shortened: as §1

UniProt Q8TE49 = molecular target: T2, UniProt Q8TE49
T2 sequence (whole entry): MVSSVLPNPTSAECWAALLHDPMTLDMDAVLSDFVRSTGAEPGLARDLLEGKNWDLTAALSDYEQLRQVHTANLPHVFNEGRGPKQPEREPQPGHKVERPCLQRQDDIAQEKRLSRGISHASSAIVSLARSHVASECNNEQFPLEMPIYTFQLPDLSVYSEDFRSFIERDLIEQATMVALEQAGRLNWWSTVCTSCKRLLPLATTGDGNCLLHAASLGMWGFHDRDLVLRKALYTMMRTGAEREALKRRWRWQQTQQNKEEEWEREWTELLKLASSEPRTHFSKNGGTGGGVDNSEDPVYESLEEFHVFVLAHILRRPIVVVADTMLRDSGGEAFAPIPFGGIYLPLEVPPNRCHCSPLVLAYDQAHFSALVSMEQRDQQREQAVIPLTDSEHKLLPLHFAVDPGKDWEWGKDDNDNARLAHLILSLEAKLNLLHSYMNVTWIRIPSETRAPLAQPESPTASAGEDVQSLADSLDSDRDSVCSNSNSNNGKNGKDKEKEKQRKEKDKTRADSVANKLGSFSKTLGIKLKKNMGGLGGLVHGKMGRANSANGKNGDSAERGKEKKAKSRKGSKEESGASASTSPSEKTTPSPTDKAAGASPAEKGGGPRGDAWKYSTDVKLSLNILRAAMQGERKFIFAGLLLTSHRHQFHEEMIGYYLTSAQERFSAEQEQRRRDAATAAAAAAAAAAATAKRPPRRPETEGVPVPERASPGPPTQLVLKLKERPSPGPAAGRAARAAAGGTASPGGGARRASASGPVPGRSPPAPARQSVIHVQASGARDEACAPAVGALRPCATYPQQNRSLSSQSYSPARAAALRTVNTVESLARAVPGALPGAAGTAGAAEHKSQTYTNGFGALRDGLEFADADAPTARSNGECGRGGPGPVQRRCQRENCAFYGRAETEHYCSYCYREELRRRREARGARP
Procedure, shortened: as §1

UniProt Q9P2H5 = molecular target: T3, UniProt Q9P2H5
T3 sequence (whole entry): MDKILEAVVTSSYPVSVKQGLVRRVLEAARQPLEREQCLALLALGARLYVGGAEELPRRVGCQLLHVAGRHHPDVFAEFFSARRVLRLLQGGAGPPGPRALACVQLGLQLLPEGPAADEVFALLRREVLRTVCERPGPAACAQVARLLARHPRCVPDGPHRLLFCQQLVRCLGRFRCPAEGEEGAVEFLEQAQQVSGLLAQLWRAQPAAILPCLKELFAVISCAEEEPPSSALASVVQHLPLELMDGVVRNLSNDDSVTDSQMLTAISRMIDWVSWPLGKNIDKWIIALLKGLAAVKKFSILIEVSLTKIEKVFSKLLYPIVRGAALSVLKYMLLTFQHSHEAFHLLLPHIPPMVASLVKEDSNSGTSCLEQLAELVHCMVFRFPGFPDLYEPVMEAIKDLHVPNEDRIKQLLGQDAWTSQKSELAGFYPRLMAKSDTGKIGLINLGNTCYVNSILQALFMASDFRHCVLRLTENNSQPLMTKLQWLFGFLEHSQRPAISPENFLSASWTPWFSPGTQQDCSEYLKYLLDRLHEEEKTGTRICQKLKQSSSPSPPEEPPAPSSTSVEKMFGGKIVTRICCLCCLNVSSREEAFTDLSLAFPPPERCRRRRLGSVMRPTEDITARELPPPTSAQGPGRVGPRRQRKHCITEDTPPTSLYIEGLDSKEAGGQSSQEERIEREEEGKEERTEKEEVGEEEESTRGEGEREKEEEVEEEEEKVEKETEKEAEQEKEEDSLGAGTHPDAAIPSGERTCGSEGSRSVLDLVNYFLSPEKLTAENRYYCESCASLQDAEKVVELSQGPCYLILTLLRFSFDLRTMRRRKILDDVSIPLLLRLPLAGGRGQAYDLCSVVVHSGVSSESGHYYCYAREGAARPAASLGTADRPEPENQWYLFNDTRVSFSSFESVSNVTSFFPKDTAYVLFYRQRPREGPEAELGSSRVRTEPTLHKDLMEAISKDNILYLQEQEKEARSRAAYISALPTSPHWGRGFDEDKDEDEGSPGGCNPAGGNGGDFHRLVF
Procedure, shortened: as §1

UniProt Q9UGI0 = molecular target: T4, UniProt Q9UGI0
T4 sequence (whole entry): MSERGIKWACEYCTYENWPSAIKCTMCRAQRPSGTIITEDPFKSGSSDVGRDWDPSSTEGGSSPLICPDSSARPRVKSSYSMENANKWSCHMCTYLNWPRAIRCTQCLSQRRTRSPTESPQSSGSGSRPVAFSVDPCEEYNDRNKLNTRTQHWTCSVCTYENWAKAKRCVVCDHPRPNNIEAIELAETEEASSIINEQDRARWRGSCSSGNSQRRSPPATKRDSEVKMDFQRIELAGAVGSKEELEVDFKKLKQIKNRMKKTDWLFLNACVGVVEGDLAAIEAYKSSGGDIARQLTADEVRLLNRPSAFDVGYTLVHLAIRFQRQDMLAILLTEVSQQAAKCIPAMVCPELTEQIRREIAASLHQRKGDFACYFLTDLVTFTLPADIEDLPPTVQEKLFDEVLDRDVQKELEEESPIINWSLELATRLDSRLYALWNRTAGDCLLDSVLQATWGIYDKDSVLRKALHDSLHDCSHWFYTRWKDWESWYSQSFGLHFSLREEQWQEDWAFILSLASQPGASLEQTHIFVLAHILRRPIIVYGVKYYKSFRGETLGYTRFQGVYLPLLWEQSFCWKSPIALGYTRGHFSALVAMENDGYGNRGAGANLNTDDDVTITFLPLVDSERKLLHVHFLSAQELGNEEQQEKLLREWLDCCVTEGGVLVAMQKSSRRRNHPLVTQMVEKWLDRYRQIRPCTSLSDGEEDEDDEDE
Procedure, shortened: as §1

YOD1 = molecular target: T5, YOD1 (UniProt Q5VVQ6)
T5 sequence (whole entry): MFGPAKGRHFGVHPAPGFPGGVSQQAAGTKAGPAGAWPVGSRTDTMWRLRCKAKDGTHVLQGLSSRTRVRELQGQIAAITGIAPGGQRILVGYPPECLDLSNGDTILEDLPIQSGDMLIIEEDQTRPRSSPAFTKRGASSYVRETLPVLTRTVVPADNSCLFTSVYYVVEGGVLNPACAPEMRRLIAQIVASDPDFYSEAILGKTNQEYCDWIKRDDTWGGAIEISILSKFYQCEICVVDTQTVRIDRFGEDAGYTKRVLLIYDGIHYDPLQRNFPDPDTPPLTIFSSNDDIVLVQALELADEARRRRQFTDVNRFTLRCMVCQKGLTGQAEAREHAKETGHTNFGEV
Procedure, shortened: as §1

Measured: log2 ratio of Biotin-Ahx-Ub-VS probe labelling

UniProt O00507, sequence (O00507 whole entry): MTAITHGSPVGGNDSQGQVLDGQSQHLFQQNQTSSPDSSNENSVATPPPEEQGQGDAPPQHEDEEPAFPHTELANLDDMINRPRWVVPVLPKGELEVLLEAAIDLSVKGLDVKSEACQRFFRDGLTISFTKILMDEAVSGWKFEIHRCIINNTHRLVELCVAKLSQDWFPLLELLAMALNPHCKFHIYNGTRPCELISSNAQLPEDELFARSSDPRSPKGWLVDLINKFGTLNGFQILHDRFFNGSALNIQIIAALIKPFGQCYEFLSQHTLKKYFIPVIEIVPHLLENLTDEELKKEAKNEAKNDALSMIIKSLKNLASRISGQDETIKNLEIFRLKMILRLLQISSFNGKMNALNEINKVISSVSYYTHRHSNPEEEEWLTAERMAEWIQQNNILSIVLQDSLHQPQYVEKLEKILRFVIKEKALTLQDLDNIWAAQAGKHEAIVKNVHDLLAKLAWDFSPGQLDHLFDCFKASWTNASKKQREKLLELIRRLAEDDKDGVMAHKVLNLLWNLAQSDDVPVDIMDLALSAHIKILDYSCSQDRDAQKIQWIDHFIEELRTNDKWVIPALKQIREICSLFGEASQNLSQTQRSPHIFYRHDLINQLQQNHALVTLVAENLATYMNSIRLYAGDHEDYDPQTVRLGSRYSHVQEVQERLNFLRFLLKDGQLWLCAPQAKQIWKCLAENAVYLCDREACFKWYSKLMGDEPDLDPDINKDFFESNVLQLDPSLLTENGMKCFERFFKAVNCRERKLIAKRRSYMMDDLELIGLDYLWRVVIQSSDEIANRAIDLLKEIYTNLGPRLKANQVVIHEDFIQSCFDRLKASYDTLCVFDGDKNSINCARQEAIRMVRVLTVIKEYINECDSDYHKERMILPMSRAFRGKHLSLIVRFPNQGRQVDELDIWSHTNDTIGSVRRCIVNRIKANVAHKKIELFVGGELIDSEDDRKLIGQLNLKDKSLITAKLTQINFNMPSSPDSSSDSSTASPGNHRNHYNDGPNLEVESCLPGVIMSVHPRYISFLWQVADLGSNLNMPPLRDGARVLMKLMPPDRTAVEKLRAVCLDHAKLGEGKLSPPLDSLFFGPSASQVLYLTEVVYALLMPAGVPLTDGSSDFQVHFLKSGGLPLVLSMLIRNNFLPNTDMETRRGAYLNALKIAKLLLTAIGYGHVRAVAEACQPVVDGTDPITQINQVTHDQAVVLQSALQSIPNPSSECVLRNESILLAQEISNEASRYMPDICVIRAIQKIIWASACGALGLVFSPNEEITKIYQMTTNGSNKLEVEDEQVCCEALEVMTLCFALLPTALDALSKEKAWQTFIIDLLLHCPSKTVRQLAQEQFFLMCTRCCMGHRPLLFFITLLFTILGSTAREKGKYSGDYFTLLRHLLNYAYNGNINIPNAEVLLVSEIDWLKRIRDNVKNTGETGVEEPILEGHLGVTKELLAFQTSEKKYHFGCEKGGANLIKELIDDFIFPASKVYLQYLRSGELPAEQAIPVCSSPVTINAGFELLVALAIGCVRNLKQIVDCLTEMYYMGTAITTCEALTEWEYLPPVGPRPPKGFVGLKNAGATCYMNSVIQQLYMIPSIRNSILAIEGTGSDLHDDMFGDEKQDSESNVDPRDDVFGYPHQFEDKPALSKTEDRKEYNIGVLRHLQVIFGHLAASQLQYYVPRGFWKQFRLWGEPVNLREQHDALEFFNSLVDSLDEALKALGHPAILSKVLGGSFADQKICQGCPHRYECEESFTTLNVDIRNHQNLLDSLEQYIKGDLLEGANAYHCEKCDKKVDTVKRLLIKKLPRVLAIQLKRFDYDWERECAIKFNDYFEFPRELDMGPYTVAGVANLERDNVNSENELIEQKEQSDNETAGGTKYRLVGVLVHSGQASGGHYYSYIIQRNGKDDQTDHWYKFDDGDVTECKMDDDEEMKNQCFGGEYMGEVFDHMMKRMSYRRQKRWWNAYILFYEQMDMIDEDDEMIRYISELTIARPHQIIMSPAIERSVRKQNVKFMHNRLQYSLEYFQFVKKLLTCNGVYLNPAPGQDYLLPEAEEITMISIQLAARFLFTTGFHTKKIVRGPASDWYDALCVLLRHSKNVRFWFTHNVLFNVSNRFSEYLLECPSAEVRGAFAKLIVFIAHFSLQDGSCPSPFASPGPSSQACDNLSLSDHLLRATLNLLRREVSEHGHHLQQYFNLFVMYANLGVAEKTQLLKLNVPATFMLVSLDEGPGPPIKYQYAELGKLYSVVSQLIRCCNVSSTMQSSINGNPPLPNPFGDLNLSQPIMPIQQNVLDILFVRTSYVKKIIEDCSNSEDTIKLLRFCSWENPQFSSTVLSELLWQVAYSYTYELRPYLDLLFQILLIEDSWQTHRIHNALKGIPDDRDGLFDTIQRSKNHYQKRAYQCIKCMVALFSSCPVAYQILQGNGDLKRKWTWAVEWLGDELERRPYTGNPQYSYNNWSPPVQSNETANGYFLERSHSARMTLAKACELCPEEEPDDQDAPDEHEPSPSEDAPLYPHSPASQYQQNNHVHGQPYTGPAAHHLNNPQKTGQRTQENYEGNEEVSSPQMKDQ
UniProt P51784, sequence (P51784 whole entry): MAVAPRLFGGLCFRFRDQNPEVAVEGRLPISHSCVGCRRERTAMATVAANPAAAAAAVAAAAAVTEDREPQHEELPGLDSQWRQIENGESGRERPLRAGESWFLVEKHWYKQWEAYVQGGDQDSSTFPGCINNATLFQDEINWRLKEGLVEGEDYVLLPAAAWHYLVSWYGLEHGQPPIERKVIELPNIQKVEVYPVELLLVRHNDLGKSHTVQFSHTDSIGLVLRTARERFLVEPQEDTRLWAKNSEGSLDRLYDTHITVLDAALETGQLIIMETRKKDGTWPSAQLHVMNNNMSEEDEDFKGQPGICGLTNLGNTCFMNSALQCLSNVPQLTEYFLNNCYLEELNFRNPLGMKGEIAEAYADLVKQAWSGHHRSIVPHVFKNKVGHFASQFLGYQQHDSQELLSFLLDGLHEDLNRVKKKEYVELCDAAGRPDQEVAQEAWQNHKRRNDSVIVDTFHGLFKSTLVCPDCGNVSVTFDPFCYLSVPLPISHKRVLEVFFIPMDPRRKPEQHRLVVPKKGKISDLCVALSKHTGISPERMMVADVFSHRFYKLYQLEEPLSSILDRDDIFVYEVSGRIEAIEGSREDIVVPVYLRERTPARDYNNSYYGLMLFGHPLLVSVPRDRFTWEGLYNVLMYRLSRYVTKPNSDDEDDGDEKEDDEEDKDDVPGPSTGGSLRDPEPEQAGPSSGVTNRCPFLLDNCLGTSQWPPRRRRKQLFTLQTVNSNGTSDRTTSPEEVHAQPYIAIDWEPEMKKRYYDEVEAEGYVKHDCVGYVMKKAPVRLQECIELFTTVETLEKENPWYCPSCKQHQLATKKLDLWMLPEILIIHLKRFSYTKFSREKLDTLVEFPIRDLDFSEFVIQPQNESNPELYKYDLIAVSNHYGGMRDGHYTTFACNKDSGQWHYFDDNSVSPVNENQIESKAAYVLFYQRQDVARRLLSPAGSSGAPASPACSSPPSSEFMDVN
UniProt O00487, sequence (O00487 whole entry): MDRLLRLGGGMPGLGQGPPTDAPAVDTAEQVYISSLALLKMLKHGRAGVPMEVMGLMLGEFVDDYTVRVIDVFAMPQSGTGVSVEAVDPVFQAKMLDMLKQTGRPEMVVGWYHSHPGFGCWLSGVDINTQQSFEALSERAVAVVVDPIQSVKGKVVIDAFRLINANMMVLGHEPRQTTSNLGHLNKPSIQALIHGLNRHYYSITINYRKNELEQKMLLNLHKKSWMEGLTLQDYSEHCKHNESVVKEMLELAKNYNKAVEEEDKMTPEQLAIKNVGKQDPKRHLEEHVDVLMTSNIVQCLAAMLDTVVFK

CS(=O)(=O)c1ccc(NC(=O)CCl)cc1
inactive: USP9X -0.388 | UniProt O00487 -0.115 | UniProt O00507 -0.0176 | UniProt P51784 -0.0206 | UniProt Q5T2D3 -0.139 | UniProt Q8TE49 -0.443 | UniProt Q9P2H5 -0.192 | UniProt Q9UGI0 -0.87 | YOD1 0.0991
